# From article PMC11006913
# Substitutions are numbered along the chain they refer to.
# Columns and labels:
# Experiment in all cases: PBM; 200 nM protein, PBS
# Settings in all cases: dsDNA, one strand shown
# HOXA2 [1] = molecular target: HOXA2 (Homo sapiens, UniProt O43364 129-215, R185T)
# HOXA2 [2] = molecular target: HOXA2 (Homo sapiens, UniProt O43364 129-215, Y150S)
# HOXA2 [3] = molecular target: HOXA2 (Homo sapiens, UniProt O43364 129-215)
# HOXB9 [4] = molecular target: HOXB9 (Homo sapiens, UniProt P17482 171-250)
# MSX2 [5] = molecular target: MSX2 (Homo sapiens, UniProt P35548 130-214)
# HOXB9 [6] = molecular target: HOXB9 (Homo sapiens, UniProt P17482 171-250, R186Q)
# MSX2 [7] = molecular target: MSX2 (Homo sapiens, UniProt P35548 130-214, F161Y)
# HOXA4 [8] = molecular target: HOXA4 (Homo sapiens, UniProt Q00056 201-287, R217L)
# HOXA4 [9] = molecular target: HOXA4 (Homo sapiens, UniProt Q00056 201-287)
# ALX3 = ALX3 (Homo sapiens, UniProt O95076 139-225, N203Q)
# NKX2-6 [10] = molecular target: T1, NKX2-6 (Homo sapiens, UniProt A6NCS4 118-204)
# T1 sequence: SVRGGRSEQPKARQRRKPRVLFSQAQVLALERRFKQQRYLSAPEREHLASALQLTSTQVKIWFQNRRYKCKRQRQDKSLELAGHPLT
# NKX2-6 [11] = molecular target: T2, NKX2-6 (Homo sapiens, UniProt A6NCS4 118-204, F151L)
# T2 sequence: T1 sequence with F34L
# HOXA2 (Homo sapiens, UniProt O43364 129-215, Y150S), sequence (O43364 129-215 Y150S): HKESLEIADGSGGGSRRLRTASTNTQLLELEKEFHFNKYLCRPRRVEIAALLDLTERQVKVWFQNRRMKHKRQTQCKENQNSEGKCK
# HOXA2 (Homo sapiens, UniProt O43364 129-215, R185T), sequence (O43364 129-215 R185T): as the sequence (O43364 129-215 Y150S) above, with S22Y, R57T counted along it
# HOXA2 (Homo sapiens, UniProt O43364 129-215), sequence (O43364 129-215): as the sequence (O43364 129-215 Y150S) above, with S22Y counted along it
# HOXB9 (Homo sapiens, UniProt P17482 171-250), sequence (P17482 171-250): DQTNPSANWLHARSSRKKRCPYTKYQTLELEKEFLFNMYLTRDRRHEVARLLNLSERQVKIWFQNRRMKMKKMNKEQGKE
# HOXB9 (Homo sapiens, UniProt P17482 171-250, R186Q), sequence (P17482 171-250 R186Q): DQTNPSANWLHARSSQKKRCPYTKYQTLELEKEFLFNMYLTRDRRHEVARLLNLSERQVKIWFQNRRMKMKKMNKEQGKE
# MSX2 (Homo sapiens, UniProt P35548 130-214, F161Y), sequence (P35548 130-214 F161Y): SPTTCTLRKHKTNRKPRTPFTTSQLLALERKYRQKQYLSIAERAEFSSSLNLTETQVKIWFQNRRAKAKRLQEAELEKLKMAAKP
# HOXA4 (Homo sapiens, UniProt Q00056 201-287, R217L), sequence (Q00056 201-287 R217L): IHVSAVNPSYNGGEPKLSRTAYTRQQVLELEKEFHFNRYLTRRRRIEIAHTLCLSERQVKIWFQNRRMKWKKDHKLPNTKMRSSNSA
# MSX2 (Homo sapiens, UniProt P35548 130-214), sequence (P35548 130-214): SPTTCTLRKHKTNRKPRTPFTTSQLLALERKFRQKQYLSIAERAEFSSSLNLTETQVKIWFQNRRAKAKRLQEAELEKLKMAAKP
# ALX3, sequence (O95076 139-225 N203Q): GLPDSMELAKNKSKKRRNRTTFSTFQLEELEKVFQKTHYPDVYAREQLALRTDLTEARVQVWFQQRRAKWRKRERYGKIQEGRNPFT
# HOXA4 (Homo sapiens, UniProt Q00056 201-287), sequence (Q00056 201-287): as the sequence (Q00056 201-287 R217L) above, with L17R counted along it
sequence,measurement,setting,value
AACTAAAA,binding signal,HOXA2 [1],"8.87 upbm affinity estimate (log intensity, higher = more binding, comparable within an allelic series)"
same,binding signal,HOXA2 [2],"10.6 upbm affinity estimate (log intensity, higher = more binding, comparable within an allelic series)"
same,binding signal,HOXA2 [3],"8.87 upbm affinity estimate (log intensity, higher = more binding, comparable within an allelic series)"
TATCAAAA,binding signal,HOXA2 [1],"8.75 upbm affinity estimate (log intensity, higher = more binding, comparable within an allelic series)"
same,binding signal,HOXA2 [3],"8.82 upbm affinity estimate (log intensity, higher = more binding, comparable within an allelic series)"
CACACTAA,binding signal,HOXB9 [4],"9.92 upbm affinity estimate (log intensity, higher = more binding, comparable within an allelic series)"
same,binding signal,MSX2 [5],"10.8 upbm affinity estimate (log intensity, higher = more binding, comparable within an allelic series)"
same,binding signal,HOXB9 [6],"9.82 upbm affinity estimate (log intensity, higher = more binding, comparable within an allelic series)"
same,binding signal,MSX2 [7],"10.7 upbm affinity estimate (log intensity, higher = more binding, comparable within an allelic series)"
AATTGGGC,binding signal,HOXA2 [1],"9.64 upbm affinity estimate (log intensity, higher = more binding, comparable within an allelic series)"
same,binding signal,HOXA2 [2],"10.6 upbm affinity estimate (log intensity, higher = more binding, comparable within an allelic series)"
same,binding signal,HOXA2 [3],"9.35 upbm affinity estimate (log intensity, higher = more binding, comparable within an allelic series)"
CATTTTAC,binding signal,HOXA2 [1],"8.88 upbm affinity estimate (log intensity, higher = more binding, comparable within an allelic series)"
same,binding signal,HOXA2 [3],"8.85 upbm affinity estimate (log intensity, higher = more binding, comparable within an allelic series)"
TAAACATA,binding signal,HOXA2 [1],"8.59 upbm affinity estimate (log intensity, higher = more binding, comparable within an allelic series)"
same,binding signal,HOXA2 [3],"8.55 upbm affinity estimate (log intensity, higher = more binding, comparable within an allelic series)"
AGGCTAAT,binding signal,HOXB9 [4],"9.89 upbm affinity estimate (log intensity, higher = more binding, comparable within an allelic series)"
same,binding signal,HOXB9 [6],"9.92 upbm affinity estimate (log intensity, higher = more binding, comparable within an allelic series)"
ATCAGAAA,binding signal,HOXA2 [1],"8.59 upbm affinity estimate (log intensity, higher = more binding, comparable within an allelic series)"
same,binding signal,HOXA2 [2],"10.6 upbm affinity estimate (log intensity, higher = more binding, comparable within an allelic series)"
same,binding signal,HOXA2 [3],"8.63 upbm affinity estimate (log intensity, higher = more binding, comparable within an allelic series)"
ACAATACC,binding signal,HOXB9 [4],"9.73 upbm affinity estimate (log intensity, higher = more binding, comparable within an allelic series)"
AAAAATAT,binding signal,HOXA4 [8],"10.8 upbm affinity estimate (log intensity, higher = more binding, comparable within an allelic series)"
same,binding signal,HOXA4 [9],"11.1 upbm affinity estimate (log intensity, higher = more binding, comparable within an allelic series)"
AAATACCC,binding signal,HOXA2 [1],"9.06 upbm affinity estimate (log intensity, higher = more binding, comparable within an allelic series)"
same,binding signal,HOXA2 [3],"8.99 upbm affinity estimate (log intensity, higher = more binding, comparable within an allelic series)"
AAAAATTG,binding signal,HOXA2 [1],"8.96 upbm affinity estimate (log intensity, higher = more binding, comparable within an allelic series)"
same,binding signal,HOXA2 [3],"8.94 upbm affinity estimate (log intensity, higher = more binding, comparable within an allelic series)"
AGATAGAT,binding signal,HOXA2 [1],"8.87 upbm affinity estimate (log intensity, higher = more binding, comparable within an allelic series)"
same,binding signal,HOXA2 [3],"8.71 upbm affinity estimate (log intensity, higher = more binding, comparable within an allelic series)"
AGAAATTA,binding signal,HOXB9 [4],"10.7 upbm affinity estimate (log intensity, higher = more binding, comparable within an allelic series)"
same,binding signal,HOXB9 [6],"10.5 upbm affinity estimate (log intensity, higher = more binding, comparable within an allelic series)"
AGATGTAA,binding signal,HOXA2 [1],"9.25 upbm affinity estimate (log intensity, higher = more binding, comparable within an allelic series)"
same,binding signal,HOXA2 [3],"9.27 upbm affinity estimate (log intensity, higher = more binding, comparable within an allelic series)"
CTACTATA,binding signal,HOXB9 [4],"10.2 upbm affinity estimate (log intensity, higher = more binding, comparable within an allelic series)"
same,binding signal,HOXB9 [6],"10 upbm affinity estimate (log intensity, higher = more binding, comparable within an allelic series)"
ATATAGTA,binding signal,HOXB9 [4],"10.2 upbm affinity estimate (log intensity, higher = more binding, comparable within an allelic series)"
same,binding signal,ALX3,"8.55 upbm affinity estimate (log intensity, higher = more binding, comparable within an allelic series)"
same,binding signal,HOXB9 [6],"10.1 upbm affinity estimate (log intensity, higher = more binding, comparable within an allelic series)"
AAGATCAT,binding signal,HOXB9 [4],"9.78 upbm affinity estimate (log intensity, higher = more binding, comparable within an allelic series)"
same,binding signal,HOXB9 [6],"9.78 upbm affinity estimate (log intensity, higher = more binding, comparable within an allelic series)"
AACTATTG,binding signal,HOXA2 [1],"8.83 upbm affinity estimate (log intensity, higher = more binding, comparable within an allelic series)"
same,binding signal,HOXA2 [3],"8.91 upbm affinity estimate (log intensity, higher = more binding, comparable within an allelic series)"
ACATTAGC,binding signal,HOXA4 [8],"10.8 upbm affinity estimate (log intensity, higher = more binding, comparable within an allelic series)"
AAACTTAA,binding signal,HOXA2 [1],"8.91 upbm affinity estimate (log intensity, higher = more binding, comparable within an allelic series)"
same,binding signal,HOXA2 [3],"8.97 upbm affinity estimate (log intensity, higher = more binding, comparable within an allelic series)"
AGGTTGAT,binding signal,HOXA2 [1],"8.92 upbm affinity estimate (log intensity, higher = more binding, comparable within an allelic series)"
same,binding signal,HOXA2 [3],"9.03 upbm affinity estimate (log intensity, higher = more binding, comparable within an allelic series)"
AAATCAGC,binding signal,HOXA2 [1],"9.59 upbm affinity estimate (log intensity, higher = more binding, comparable within an allelic series)"
same,binding signal,HOXA2 [2],"10.7 upbm affinity estimate (log intensity, higher = more binding, comparable within an allelic series)"
same,binding signal,HOXA2 [3],"9.43 upbm affinity estimate (log intensity, higher = more binding, comparable within an allelic series)"
CTATTCAA,binding signal,HOXA2 [1],"9.27 upbm affinity estimate (log intensity, higher = more binding, comparable within an allelic series)"
same,binding signal,HOXA2 [2],"10.8 upbm affinity estimate (log intensity, higher = more binding, comparable within an allelic series)"
same,binding signal,HOXA2 [3],"9.17 upbm affinity estimate (log intensity, higher = more binding, comparable within an allelic series)"
AGATGACC,binding signal,HOXA2 [1],"9.18 upbm affinity estimate (log intensity, higher = more binding, comparable within an allelic series)"
same,binding signal,HOXA2 [2],"10.5 upbm affinity estimate (log intensity, higher = more binding, comparable within an allelic series)"
same,binding signal,HOXA2 [3],"9.29 upbm affinity estimate (log intensity, higher = more binding, comparable within an allelic series)"
ACTCGTAA,binding signal,HOXA2 [1],"9.32 upbm affinity estimate (log intensity, higher = more binding, comparable within an allelic series)"
same,binding signal,HOXA2 [3],"9.32 upbm affinity estimate (log intensity, higher = more binding, comparable within an allelic series)"
ATCATCTG,binding signal,HOXA2 [1],"9.25 upbm affinity estimate (log intensity, higher = more binding, comparable within an allelic series)"
same,binding signal,HOXA2 [2],"10.7 upbm affinity estimate (log intensity, higher = more binding, comparable within an allelic series)"
same,binding signal,HOXA2 [3],"9.72 upbm affinity estimate (log intensity, higher = more binding, comparable within an allelic series)"
CCTATTTA,binding signal,HOXB9 [4],"10.4 upbm affinity estimate (log intensity, higher = more binding, comparable within an allelic series)"
same,binding signal,NKX2-6 [10],"11.2 upbm affinity estimate (log intensity, higher = more binding, comparable within an allelic series)"
same,binding signal,HOXB9 [6],"10.2 upbm affinity estimate (log intensity, higher = more binding, comparable within an allelic series)"
same,binding signal,NKX2-6 [11],"9.86 upbm affinity estimate (log intensity, higher = more binding, comparable within an allelic series)"
CCTATCAG,binding signal,HOXA2 [1],"8.81 upbm affinity estimate (log intensity, higher = more binding, comparable within an allelic series)"
same,binding signal,HOXA2 [3],"8.67 upbm affinity estimate (log intensity, higher = more binding, comparable within an allelic series)"
GACCATCA,binding signal,HOXA2 [1],"8.84 upbm affinity estimate (log intensity, higher = more binding, comparable within an allelic series)"
same,binding signal,HOXA2 [2],"10.6 upbm affinity estimate (log intensity, higher = more binding, comparable within an allelic series)"
same,binding signal,HOXA2 [3],"9.24 upbm affinity estimate (log intensity, higher = more binding, comparable within an allelic series)"
TAATAGTA,binding signal,HOXB9 [4],"10.9 upbm affinity estimate (log intensity, higher = more binding, comparable within an allelic series)"
same,binding signal,MSX2 [5],"11.7 upbm affinity estimate (log intensity, higher = more binding, comparable within an allelic series)"
same,binding signal,HOXB9 [6],"10.8 upbm affinity estimate (log intensity, higher = more binding, comparable within an allelic series)"
same,binding signal,MSX2 [7],"11.5 upbm affinity estimate (log intensity, higher = more binding, comparable within an allelic series)"
ATTTCATC,binding signal,HOXA2 [1],"8.72 upbm affinity estimate (log intensity, higher = more binding, comparable within an allelic series)"
same,binding signal,HOXA2 [2],"10.6 upbm affinity estimate (log intensity, higher = more binding, comparable within an allelic series)"
same,binding signal,HOXA2 [3],"8.75 upbm affinity estimate (log intensity, higher = more binding, comparable within an allelic series)"
ATATTTCC,binding signal,HOXB9 [4],"9.97 upbm affinity estimate (log intensity, higher = more binding, comparable within an allelic series)"
same,binding signal,HOXB9 [6],"9.85 upbm affinity estimate (log intensity, higher = more binding, comparable within an allelic series)"
AAAATACC,binding signal,HOXB9 [4],"9.6 upbm affinity estimate (log intensity, higher = more binding, comparable within an allelic series)"
same,binding signal,HOXB9 [6],"9.45 upbm affinity estimate (log intensity, higher = more binding, comparable within an allelic series)"
AATGCAAT,binding signal,HOXB9 [4],"10.3 upbm affinity estimate (log intensity, higher = more binding, comparable within an allelic series)"
same,binding signal,HOXB9 [6],"10.2 upbm affinity estimate (log intensity, higher = more binding, comparable within an allelic series)"
